The values that follow come from PubChem BioAssay (EPA / NIEHS).

The structures appear in SMILES notation. A structure can be active in one record and inactive in another. Active and inactive are the calls of the source. Rule for the calls: active = hit-call score of the fitted dose curve at least 0.9, where 1 is the maximum; inactive = score below 0.9.

As a reminder, the AC50 is the concentration giving half of the maximal activity seen.

Read-out in this test: Monocyte Chemoattractant Protein-1 (MCP1), CCL2 (gene 6347)
Put plainly: BSK_hDFCGF_MCP1: BioMAP Diversity Plus: hDFCGF Assay for Monocyte Chemoattractant Protein-1 (MCP1) Biomarker Activity (AID 2284285). Conditions: primary human foreskin fibroblasts. The protocol:
BSK_hDFCGF is a cell-based, multiplexed-readout assay that uses foreskin fibroblast, a human skin primary cell, with measurements taken at 24 hours after chemical dosing in a 96-well plate.BSK_hDFCGF_MCP1 is an assay component measured in the BSK_hDFCGF assay. It measures MCP-1 antibody related to regulation of gene expression using ELISA technology.Data from the assay component BSK_hDFCGF_MCP1 was analyzed at the endpoint, BSK_hDFCGF_MCP1, in the positive analysis fitting direction relative to DMSO as the negative control and baseline of activity. Using a type of binding reporter, gain or loss-of-signal activity can be used to understand protein changes. To generalize the intended target to other relatable targets, this assay endpoint is annotated to the 'cytokine' intended target family, where the subfamily is 'chemotactic factor'.
The levels of cell surface (or secreted, indicated by the prefix "s") biomarker endpoints were measured by ELISA. Overt cytotoxicity to cells in confluent adherent cultures (all systems other than the BT system) was assessed by measuring total protein levels using sulforhodamine B (SRB) staining in parallel cultures at the time of biomarker measurements, indicated as SRB endpoints. For proliferation assays for adherent cell types, individual cell types are cultured at sub-confluence and relative cell numbers quantified by SRB staining at time points optimized for each system (48 h: 3C and CASM3C systems; 72 h: BT and HDF3CGF systems; 96 h: SAg system). SRB was performed by staining cells with 0.1% SRB after fixation with 10% TCA and reading wells at 560 nm.Viability and proliferation of PBMC (T cells) was quantified by Alamar Blue reduction for the SAg and BT systems. For PBMC viability (referred to as PBMC Cytotoxicity within the assay endpoint names), cells were plated (75,000/well in a 96-well plate) and then chemical samples added for 1 h before addition of activators, SEB and TSST-1 (20 ng/mL final concentration each). Cells were incubated for 90 h. Then, Alamar Blue (20 uL/well) (Invitrogen, Cat DAL1100) was added for 6 h, and the plates were read with a fluorescence microplate reader at 546/580 nm (excitation/emission). For PBMC proliferation, cells were plated and activated as above but incubated for only 16 h prior to addition of Alamar Blue. Plates were read after 6 h.
Take `FC(F)=C(F)C(F)(F)C(F)(F)C(F)(F)C(F)(F)C(F)(F)C(F)(F)F`: the result was inactive.

In the case of `OC(O)(C(F)C(O)(O)C(F)(F)F)C(F)(F)F`, the outcome was inactive.

In the case of `O=C(Cl)C(F)(F)C(F)(F)C(F)(F)C(=O)Cl`, the outcome was inactive.

As for `C[Si](C)(C)C(F)(F)C(F)(F)C(F)(F)F`, the result was inactive.

On to `O=S(=O)(O)CCC(F)(F)C(F)(F)C(F)(F)C(F)(F)C(F)(F)C(F)(F)F`, for which the outcome was inactive.

Turning to `NCC(F)(F)C(F)(F)C(F)(F)C(F)(F)F`, the outcome was inactive.

Take `FC(F)(F)C(F)(F)C(F)(F)C(F)(F)C(F)(F)C(F)(F)I`: the outcome was inactive and the AC50 is 28.2 µM (active).

For `OCCC(F)(F)C(F)(F)C(F)(F)C(F)(F)F`, the result was inactive.

For `FC(F)C(F)(F)COCC1CO1` (stereo unspecified), the result was inactive.

For the compound `FC(F)(F)COC(OCC(F)(F)F)OCC(F)(F)F`, the outcome was inactive.
